We go through 13 compounds from PubChem BioAssay (NCI).

Each structure is given as a SMILES string. Compounds without any hit were thinned out: in the full panel of roughly 83,000, 20% have a hit.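 96-well plates, one dose, 48 hours. Percent growth reported; active if below 10.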 Values without a mark were called inactive. Calls of active or inactive are those of the source.

Common to all, as to assay: NCI-60 one-dose screen, 48 h (100 = growth as untreated, 0 = no growth, -100 = all killed)
Common to all, as to settings: 10 µM unless noted

Assay [1] concerns SK-MEL-2 melanoma.
In assay [2] the test system is EKVX NSCLC.
The subject of assay [3] is SN12C renal.
The test system of assay [4] is UO-31 renal.
Assay [5] concerns TK-10 renal.
Assay [6] concerns ACHN renal.
The subject of assay [7] is CAKI-1 renal.
In assay [8] the test system is A498 renal.
Assay [9] has as its system CCRF-CEM leukemia.
Assay [10] concerns MOLT-4 leukemia.

For `Cn1c2c(Cl)c(Cl)ccc2c2ccn3c(=O)c4ccccc4nc3c21`, the growth in [1] is 107%; in [2], 80.8%; in assay [3], 104%; in assay [4], 70.1%; in [5], 162%; in assay [6], 93%. Besides, the growth in assay [7] was 89.1%; in assay [8] it was 120%; in assay [9], 80.8%; in [10], 94.7%.
As to `Cc1ccccc1CCO`, the growth in assay [1] was 86.3%; in assay [2], 105%; in [3], 107%; in [4] it was 88.8%; in [5], 82.4%; in assay [6] it was 98.4%. In addition, the growth in [7] was 100%; in assay [8] it was 96.5%; in assay [9], 116%; in assay [10], 111%.
With `O=C1/C(=C/c2ccccc2)CN(CCC(=O)N2C/C(=C\c3ccccc3)C(=O)/C(=C/c3ccccc3)C2)C/C1=C\c1ccccc1`, the growth in assay [1] is 92.1%; in assay [2], 63.6%; in assay [3] it was 68.3%; in [4] it was 47.7%; in assay [5], 98.5%; in assay [6] it was 62.1%. Moreover, the growth in assay [7] is 61.7%; in assay [8] it was 60.8%; in [9], 9.77% (active); in [10] it was 29.5%.
Regarding `NS(=O)(=O)c1ccc(-n2ncc3c(=O)[nH]c(CN4CCN(c5cc6c(cc5F)c(=O)c(C(=O)O)cn6C5CC5)CC4)nc32)cc1`, the growth in assay [1] is 106%; in assay [2], 92.6%; in assay [3] it was 95%; in assay [4] it was 70%; in assay [5], 119%; in assay [6], 94%. For the same compound, the growth in assay [7] is 89.2%; in assay [8], 102%; in assay [9] it was 93.4%; in [10], 97%.
With `COc1ccc(S(=O)(=O)NCCCNc2nccc(-c3c(-c4cccc(N)c4)nc4sccn34)n2)cc1`, the growth in assay [1] was 113%; in assay [2], 96.3%; in assay [3], 76.7%; in assay [4] it was 76.4%; in [5], 134%; in assay [6], 78.8%. In addition, the growth is 77.5% in assay [7], 91.2% in [8], 78.4% in assay [9] and 75.5% in assay [10].
As to `CNc1nc(C)c(-c2nc(Nc3cccc(S(N)(=O)=O)c3)ncc2F)s1`, the growth in assay [1] is -50.9% (active); in [2], 4.38% (active); in [3] it was -17.2% (active); in assay [4], 1.38% (active); in assay [5] it was -2.07% (active); in assay [6] it was 2.7% (active). Moreover, the growth in [7] was 14.8%; in assay [8], -38.8% (active); in assay [9], -2.73% (active); in assay [10], -26.9% (active).
Take `CCCCCCCCCC(=O)Oc1ccc(/C(=C(/C)c2ccccc2)c2ccc(OCCN3CCCC3)cc2)cc1`: the growth in [1] was -31.5% (active); in assay [2] it was 44.1%; in [3], 44.8%; in assay [4], 7.66% (active); in assay [5], 43%; in assay [6] it was 35.2%. In addition, the growth in assay [7] was 1.34% (active); in [8], 1.68% (active); in assay [9], 13.1%; in assay [10], 2.39% (active).
Take `Cc1ccc(-c2nc(/C=N/Nc3cc(C)nc4ccc(Br)cc34)c(C)o2)cc1`: the growth was 95.8% in [1]; 2.6% (active) in assay [2]; -83.4% (active) in assay [3]; -98% (active) in assay [4]; -17.5% (active) in [5]; -85.1% (active) in [6]. In addition, the growth is -71.5% (active) in [7], 86.6% in assay [8], -42.1% (active) in assay [9] and -34.7% (active) in [10].
For `CSc1nc2sc3c(c2c(=O)n1-c1ccc(C(C)C)cc1)CCC(=O)C3`, the growth is 63.8% in assay [1]; 23.1% in assay [2]; 6.68% (active) in assay [3]; -67.2% (active) in assay [4]; 7.34% (active) in assay [5]; -19.9% (active) in assay [6]. Besides, the growth is -9.77% (active) in assay [7], 96.3% in [8], -11.8% (active) in [9] and -12.6% (active) in assay [10].
Take `O=C(O)c1ccc2c(c1Sc1ccccc1)C(=O)c1ccccc1C2=O`: the growth in assay [1] was 90.5%; in assay [2] it was 36.1%; in [3], 96.6%; in assay [4], 77%; in [5] it was 86.5%; in assay [6], 95.3%. The growth was 84.4% in [7], 114% in assay [8], 91.9% in [9] and 113% in assay [10].
Regarding `COc1ccc(Cl)cc1Nc1nc(C(F)(F)F)ccc1C(=O)N/N=C/c1cccnc1`, the growth is 39% in [1]; 48.5% in assay [2]; 62.7% in assay [3]; 41.5% in [4]; 49% in assay [5]; 36.7% in assay [6]. Besides, the growth in assay [7] is 43.2%; in assay [8], 40.8%; in assay [9], 13%; in [10], 2% (active).
Consider `COc1ccc(/C=C2\CN(C(=O)CCN3CCC(=NO)CC3)C/C(=C\c3ccc(OC)cc3)C2=O)cc1`, for which the growth is 89.4% in assay [1]; 28% in [2]; -52% (active) in assay [3]; -87.7% (active) in assay [4]; 21.5% in assay [5]; -41.7% (active) in [6]. Moreover, the growth in assay [7] was 11.3%; in assay [8], 36.1%; in assay [9] it was 0.63% (active); in [10], 0.493% (active).
As to `CC(=O)O[C@H]1CC[C@]2(C)[C@H]3CC[C@@H]4[C@H]5[C@H](C(C)C)CC[C@]5(C(=O)OCC(CO)(CO)N=C(N)N)CC[C@@]4(C)[C@]3(C)CC[C@H]2C1(C)C`, the growth in [1] was 102%; in assay [2], 88.7%; in [3], 13.7%; in assay [4] it was 55.1%; in [5], 88%; in [6], 83.4%. For the same compound, the growth was 81.1% in assay [7], 113% in assay [8], 11.3% in assay [9] and 0.198% (active) in [10].
